Eleven molecules from PMC5540273 (PLoS ONE, 2017) can be followed below.

Test systems include EPHA3; EPHA4; EPHA5; EPHA6; EPHA7; EPHA8; EPHB1; EPHB2; EPHB3; EPHB4; EPHB6; ERBB2; ERBB3; ERBB4.
Holding throughout (details): concentration: 1 μM, replicates: in singlicate; n = 1
The next experiment deals with T1, ERK1.
T1 construct: gene MAPK3

In another experiment the test system is T2, ERK2.
T2 construct: gene MAPK1

A further experiment has as its system T3, ERK3.
T3 construct: gene MAPK6

For another experiment, the system named is T4, ERK4.
T4 construct: gene MAPK4

The test system of a further experiment is T5, ERK5.
T5 construct: gene MAPK7

Another experiment has as its system T6, ERK8.
T6 construct: gene MAPK15
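Note: KINOMEscan kinase panel screen.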

In the case of `COc1ccc(S(=O)(=O)NC2CCN(c3cc(C)nc(Nc4cccc(C#N)c4)n3)CC2)cc1.O=C(O)C(F)(F)F` [GSK1653539], the “%Inh” value in the experiment with EPHA3 stood at 7%; with EPHA4 it was 11%; with EPHA5 it was 0%; in the experiment with EPHA6, 0%; with EPHA7, 0%; in the experiment with EPHA8, 0%. The “%Inh” value in the experiment on EPHB1 is reported as 7%; in the experiment with EPHB2, 0%; in the experiment with EPHB3 it was 13%; in the experiment on EPHB4, 16%; in the experiment on EPHB6, 14%; with ERBB2 it was 0%. The “%Inh” value amounted to 0% in the experiment with ERBB3; 0% in the experiment with ERBB4; 0% in the experiment on ERK1; 0% with ERK2; 13% in the experiment with ERK3; 0% in the experiment with ERK4. The “%Inh” value in the experiment with ERK5 and with ERK8 was 0% each time.
Regarding `NS(=O)(=O)c1cccc(-c2ccc3ncc(N4CCOCC4)nc3c2)c1` [GSK1535721], the “%Inh” value in the experiment with EPHA3 is listed as 11%; in the experiment on EPHA4, 8%; in the experiment with EPHA5 it was 0%; in the experiment on EPHA6, 8%; with EPHA7 it was 3%; with EPHA8, 11%. The “%Inh” value worked out at 5% in the experiment with EPHB1; 6% in the experiment with EPHB2; 9% in the experiment with EPHB3; 17% in the experiment on EPHB4; 25% in the experiment with EPHB6; 32% in the experiment on ERBB2. For the same molecule, the “%Inh” value with ERBB3 came to 11%; in the experiment on ERBB4, 1%; in the experiment with ERK1, 0%; with ERK2 it was 0%; with ERK3, 0%; in the experiment on ERK4, 0%. In addition, the “%Inh” value in the experiment with ERK5 is recorded as 10%; with ERK8, 0%.
As to `O=c1cc(N2CCOCC2)nc2n(Cc3cccc(F)c3)ccn12` [GSK2297430], the “%Inh” value with EPHA3 turned out to be 0%; with EPHA4 it was 10%; with EPHA5, 0%; in the experiment with EPHA6 it was 10%; in the experiment with EPHA7, 4%; with EPHA8, 13%. Further, the “%Inh” value with EPHB1 was found to be 0%; in the experiment on EPHB2, 0%; in the experiment on EPHB3, 14%; in the experiment on EPHB4, 17%; in the experiment on EPHB6 it was 0%; in the experiment on ERBB2, 0%. For the same molecule, the “%Inh” value in the experiment with ERBB3 was found to be 0%; with ERBB4, 0%; with ERK1, 15%; in the experiment with ERK2, 6%; in the experiment on ERK3 it was 14%; with ERK4 it was 0%. Besides, the “%Inh” value with ERK5 was found to be 0%; with ERK8 it was 6%.
For the molecule `CCCCCc1nc2c(N)ncnc2n1CCCCC` [SKF-97255], the “%Inh” value in the experiment on EPHA3 worked out at 0%; with EPHA4, 10%; in the experiment with EPHA5, 0%; in the experiment with EPHA6, 5%; in the experiment with EPHA7 it was 0%; in the experiment with EPHA8 it was 0%. The “%Inh” value with EPHB1 was 5%; in the experiment on EPHB2, 0%; in the experiment with EPHB3 it was 5%; with EPHB4, 0%; in the experiment on EPHB6 it was 6%; in the experiment on ERBB2 it was 4%. The “%Inh” value with ERBB3, in the experiment with ERBB4, in the experiment on ERK1, in the experiment with ERK2, in the experiment with ERK3 and with ERK4 was 0% each time. The “%Inh” value with ERK5 is reported as 0%; in the experiment with ERK8 it was 29%.
On to `CC(=O)Nc1ccc(COc2ccc(Nc3ccnc4cc(-c5ccccn5)ccc34)cc2)cc1.Cl` [GW440148], for which the “%Inh” value was determined as 17% with EPHA3; 3% in the experiment on EPHA4; 0% in the experiment with EPHA5; 8% with EPHA6; 0% with EPHA7; 17% in the experiment with EPHA8. Besides, the “%Inh” value turned out to be 0% in the experiment on EPHB1; 0% in the experiment on EPHB2; 8% with EPHB3; 10% with EPHB4; 53% with EPHB6; 12% in the experiment with ERBB2. The “%Inh” value was found to be 0% with ERBB3; 73% with ERBB4; 0% in the experiment with ERK1; 0% in the experiment on ERK2; 6% with ERK3; 47% in the experiment with ERK4. In addition, the “%Inh” value is 14% with ERK5 and 0% with ERK8.
Consider `O=C1NC(=O)C(N2CCc3ccccc32)=C1c1cccc(Cl)c1` [SB-408010], for which the “%Inh” value in the experiment on EPHA3 came out at 0%; in the experiment on EPHA4 it was 19%; in the experiment on EPHA5 it was 17%; with EPHA6, 18%; in the experiment with EPHA7 it was 0%; with EPHA8, 0%. The “%Inh” value in the experiment with EPHB1 amounted to 0%; in the experiment with EPHB2, 3%; in the experiment with EPHB3, 23%; with EPHB4 it was 22%; in the experiment on EPHB6, 0%; with ERBB2, 0%. Further, the “%Inh” value worked out at 0% in the experiment on ERBB3; 0% in the experiment on ERBB4; 0% with ERK1; 12% in the experiment on ERK2; 0% in the experiment with ERK3; 0% with ERK4. Besides, the “%Inh” value in the experiment with ERK5 was 0%; with ERK8, 9%.
`Cc1cccc(Cn2ccn3c(=O)cc(N4CCOCC4)nc23)c1` [GSK2297542]: the “%Inh” value was determined as 12% with EPHA3; 10% with EPHA4; 0% with EPHA5; 9% in the experiment with EPHA6; 0% in the experiment on EPHA7; 19% in the experiment on EPHA8. Also, the “%Inh” value came out at 23% with EPHB1; 0% in the experiment with EPHB2; 13% in the experiment with EPHB3; 15% in the experiment on EPHB4; 24% with EPHB6; 1% in the experiment on ERBB2. The “%Inh” value was 0% in the experiment on ERBB3; 27% in the experiment on ERBB4; 20% with ERK1; 5% in the experiment with ERK2; 27% in the experiment with ERK3; 32% in the experiment on ERK4. For the same molecule, the “%Inh” value in the experiment on ERK5 and in the experiment on ERK8 was 0% in each case.
With `COc1cc(Nc2nccc(N3CCC(NC(=O)c4cccc(NC(C)=O)c4)C3)n2)cc(OC)c1OC` (stereo not shown) [GSK1379754], the “%Inh” value in the experiment with EPHA3 worked out at 0%; in the experiment on EPHA4, 9%; in the experiment on EPHA5, 6%; in the experiment with EPHA6, 20%; in the experiment with EPHA7, 11%; with EPHA8, 26%. In addition, the “%Inh” value stood at 15% in the experiment with EPHB1; 0% in the experiment with EPHB2; 17% in the experiment on EPHB3; 12% in the experiment on EPHB4; 78% with EPHB6; 16% with ERBB2. Also, the “%Inh” value with ERBB3 worked out at 0%; with ERBB4, 1%; in the experiment on ERK1, 0%; with ERK2, 14%; in the experiment with ERK3, 0%; in the experiment with ERK4, 1%. For the same molecule, the “%Inh” value in the experiment on ERK5 and in the experiment with ERK8 was 0% each time.
In the case of `O=C(Nc1cccc(-c2nn3ncccc3c2-c2ccnc(Nc3cccc(C(F)(F)F)c3)n2)c1)c1c(F)cccc1F` [GSK299495], the “%Inh” value with EPHA3 is recorded as 0%; in the experiment on EPHA4 it was 8%; with EPHA5, 0%; with EPHA6, 11%; with EPHA7, 54%; in the experiment with EPHA8 it was 49%. The “%Inh” value in the experiment on EPHB1 is 29%; in the experiment on EPHB2 it was 0%; in the experiment with EPHB3 it was 14%; in the experiment on EPHB4, 9%; in the experiment with EPHB6 it was 30%; in the experiment with ERBB2, 92.1%. Besides, the “%Inh” value is on record as 56% with ERBB3; 98.4% with ERBB4; 0% in the experiment on ERK1; 0% in the experiment on ERK2; 7% in the experiment with ERK3; 18% with ERK4. Moreover, the “%Inh” value in the experiment with ERK5 and in the experiment with ERK8 was 0% throughout.
Turning to `COc1ccc(CNC(=O)NC2CCN(c3ccnc(Nc4ccc(OC)cc4)n3)C2)cc1` (stereo not shown) [GSK1379727], the “%Inh” value is 0% in the experiment with EPHA3; 10% with EPHA4; 0% in the experiment with EPHA5; 2% with EPHA6; 0% with EPHA7; 1% in the experiment on EPHA8. The “%Inh” value came to 6% in the experiment with EPHB1; 0% in the experiment with EPHB2; 7% in the experiment with EPHB3; 11% in the experiment with EPHB4; 26% in the experiment on EPHB6; 39% in the experiment with ERBB2. In addition, the “%Inh” value in the experiment with ERBB3 is listed as 10%; in the experiment with ERBB4, 2%; in the experiment on ERK1, 0%; in the experiment with ERK2, 0%; in the experiment on ERK3, 0%; in the experiment with ERK4 it was 20%. Also, the “%Inh” value in the experiment on ERK5 and with ERK8 was 0% in each case.
Consider `O=c1cc(N2CCOCC2)nc2n(Cc3cccc4ccccc34)ccn12` [GSK2333389], for which the “%Inh” value came to 0% in the experiment on EPHA3; 14% in the experiment with EPHA4; 0% in the experiment with EPHA5; 8% with EPHA6; 5% in the experiment with EPHA7; 9% in the experiment on EPHA8. Moreover, the “%Inh” value in the experiment on EPHB1 was 10%; in the experiment with EPHB2, 0%; in the experiment on EPHB3, 11%; with EPHB4, 5%; with EPHB6, 12%; with ERBB2, 0%. Besides, the “%Inh” value in the experiment with ERBB3 is 0%; with ERBB4 it was 0%; in the experiment with ERK1, 3%; in the experiment with ERK2, 0%; with ERK3 it was 0%; with ERK4, 25%. The “%Inh” value worked out at 0% in the experiment on ERK5 and 43% with ERK8.
